Measurements from PubChem BioAssay AID1347416 (National Center for Advancing Translational Sciences (NCATS), 2020).
Screen size: about 4,100 compounds; about 1,600 (39%) were called active. About 25% were inconclusive and are not listed. Calls come from the whole dose curve; as a rule, active = well fitted inhibition curve with a large enough effect; inconclusive = small, poorly fitted or top-dose-only effect; inactive = no such curve, though single readings can be large or run the other way. This is one part of the list. Entries that show only a call come without a potency.

Assay: qHTS Validation assay for Inhibitors of Plasmodium falciparum Dd2 growth in vitro; note: nearly all actives have a fitted effect of over 70% in size
Conditions: P. falciparum Dd2 in RBCs, SYBR Green growth, 72 h; series mostly up to 28.7 µM
How it was run: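 P. falciparum Dd2-infected red blood cells (2.5% hematocrit, 0.3% parasitemia) grown 72 h at 37 °C under 5% O2 with compounds in a titration, 29 uM to 0.5 nM final. Growth read as SYBR Green-1 fluorescence after ~16 h lysis; artesunate 300 nM as positive control.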
Potency is the fitted concentration of half-maximal effect.

Structure (SMILES)	Potency
Cc1ccc(C)c2sc(N3CCN(C(=O)c4ccc([N+](=O)[O-])o4)CC3)nc12	4.73 µM (active)
CCn1cnnc1-c1nn(C)c2c1CN(C(=O)CC(C)C)CC2	inactive
CCC(=O)N1CCc2cc(Br)cc(S(=O)(=O)N3CCCCC3CC)c21 (stereo not drawn)	1.06 µM (active)
Cc1ccc(C(=O)NCc2nnc3c(-c4nc(C(C)C)no4)cccn23)cc1	inactive
Cn1cc(C(=O)NCC2CN([S+](=O)([O-])c3ccccc3Cl)CC23CN(c2ccccc2)C3)cn1 (stereo not drawn)	inactive
CC(C)(C)c1ccc(N2C(=O)CSC2c2cccnc2)cc1 (stereo not drawn)	inactive
CCc1ccc(NC(=O)C2CCN(C(=O)c3nnn4cc(C)[nH]c(=O)c34)CC2)cc1	inactive
CCCN1CCc2[nH]cnc2C12CCN(C(=O)c1ccc(CSC)o1)CC2	inactive
CC(C)(C)n1[nH]c2c3c(ccc2c1=O)C(=O)c1ccccc1C3=O	4.73 µM (active)
Cc1ccccc1C(=O)N1CCC2(CC1)N(c1ccccc1)C(=O)CS2(=O)=O	inactive
Nc1ccc(NC(=O)c2cccc(C(=O)Nc3ccc(N)cc3Cl)c2)c(Cl)c1	inactive
Cc1cn2nc(C(=O)Nc3ccc4c(c3)OCCO4)cc2c(N2CCCC2)n1	inactive
COCCc1noc([C@@H]2CN(Cc3ccc(C)o3)C[C@H]2CO)n1	inactive
O=C(N/N=C(\CC(=O)c1cccs1)C(F)(F)F)c1ccncc1	inactive
CCOC(=O)c1sc(NC(=O)C(C)Sc2nc(-c3ccccc3)cc(C(F)(F)F)n2)c(C(=O)OC)c1C (stereo not drawn)	2.37 µM (active)
COc1ccc(O)c(-c2cc(-c3cccs3)[nH]n2)c1	inactive
CC(C)(C)c1ccc(-c2noc(-c3ncn4c3COC(c3ccc(F)cc3)C4)n2)cc1 (stereo not drawn)	15 µM (active)
CN1CCCCCC(O)c2cc(C(=O)N3CCN(Cc4ccccc4)CC3)ccc21 (stereo not drawn)	inactive
CN(CC1CCN(CCc2ccc(Cl)cc2)CC1)C(=O)c1ccccc1C#N	inactive
Cc1nn(C)c2nc(-c3ccccn3)nc(N3CCC4(CC3)COC(=O)O4)c12	inactive
Cc1ccccc1C(=O)N1CCC(c2nn(-c3ccc(Cl)cc3)c(=O)[nH]2)CC1	inactive
O=C(c1cccc(Cl)c1)N1CCC(c2nn(Cc3ccccc3)c(=O)[nH]2)CC1	inactive
CCN(CCCNC(=O)c1nn(-c2ccc(OC)c(Cl)c2)c(=O)c2c1c1ccccc1n2C)c1cccc(C)c1	15 µM (active)
CC(=O)c1ccc(NC(=O)c2noc3c2CCC3)cc1	inactive

Structure (SMILES)	Potency
CCn1cc(CN2CCN(C(=O)c3ccsc3)CC2)ccc1=O	inactive
COCCN1C(=O)c2ccccc2C(C(=O)Nc2nc3ccccc3[nH]2)C12CCCC2 (stereo not drawn)	4.22 µM (active)
CC(C)CNC(=O)c1nc(-c2ccc(Cl)cc2)c2cnccn12	8.63 µM (active)
COc1ccc(C)cc1N(C(=O)COc1cccc(F)c1)c1nc2ccccc2s1	5.96 µM (active)
COc1cccc(NC(=O)[C@@H]2C[C@H](c3cccc(C(F)(F)F)c3)N(Cc3cnn(C)c3)C2)c1	inactive
Cc1ncsc1CN1CCCN(Cc2ccncc2)C(c2ccccc2)CC(=O)NCC1 (stereo not drawn)	8.41 µM (active)
O=C(Nc1ccc([C@@H](O)[C@H]2COCC(=O)N2Cc2ccccc2F)cc1)c1ccccc1	inactive
CCc1cc2c(Sc3nc4ccccc4s3)ncnc2s1	1.5 µM (active)
NNC(=O)CN1C(=O)Nc2ccc(Br)cc2C1c1ccccc1 (stereo not drawn)	inactive
CN(CC1CCOC1)C(=O)Nc1ccc(Br)cc1 (stereo not drawn)	inactive
Cc1ccc(CNC(=O)NCCc2ncc(C)n2Cc2ccc(F)cc2)cc1	inactive
Cc1nc2ccc(C(=O)NCc3cc4n(n3)CCN(C(=O)N(C)C)C4)cc2o1	inactive
COc1ccc(-c2noc(-c3cccn3CC(=O)N(C)c3ccc(F)cc3)n2)cc1F	inactive
COc1ccccc1-c1cc(C(=O)N2CCN(S(=O)(=O)c3ccc(C)cc3)CC2)[nH]n1	7.5 µM (active)
CCOC(=O)c1c(C)[nH]c(C)c1S(=O)(=O)N1CCCC(C(=O)N2CCN(c3cccc(C)c3C)CC2)C1 (stereo not drawn)	1.33 µM (active)
COc1ccc2c(c1)OC(C)(C)C(c1ccccc1)C2c1ccc(OCCN2CCCC2)cc1 (stereo not drawn)	6.68 µM (active)
O=C(C1CCC1)N1CCCCCC1c1nnc(-c2ccccc2)o1 (stereo not drawn)	inactive
O=C(/C=C/c1ccco1)NC(=S)Nc1ccccc1N1CCCC1	2.66 µM (active)
O=C(Nc1c(C(=O)N2CCN(c3ccc(F)cc3)CC2)oc2ccccc12)c1ccco1	inactive
Cc1ccccc1C1C(C#N)=C2N=C(N)c3c(sc4c3CCCCC4)N2C2=C1C(=O)CCC2 (stereo not drawn)	2.66 µM (active)
CC(C)c1ccccc1Oc1c(C(F)(F)F)oc2c(CN3CCN(C)CC3)c(O)ccc2c1=O	0.668 µM (active)
CC(=O)NCCc1ncc(C)n1C1CCC1	inactive
O=C(c1cc2cc(Br)ccc2[nH]1)N1CCc2ccccc21	inactive
COCc1noc(CC2CCOC3(CCN(C(=O)c4c[nH]c5ccccc45)CC3)C2)n1 (stereo not drawn)	inactive

Structure (SMILES)	Potency
CCN(CC)CCC(c1ccc2c(c1)OCO2)c1c(O)cc(OC)cc1OC (stereo not drawn)	4.22 µM (active)
CC(=O)N1CCc2cc(S(=O)(=O)NC(Cc3ccccc3)C(=O)Nc3cc(C)cc(C)c3)ccc21 (stereo not drawn)	inactive
O=C(COc1ccccc1)N1CCCC(n2cc(-c3nc(C4CC4)no3)nn2)C1 (stereo not drawn)	inactive
Cc1cn2nc(C(=O)NCc3ccccc3F)cc2c(N(C)Cc2ccccc2)n1	inactive
CN1C(=O)COC[C@@H]1[C@H](O)c1ccc(NC(=O)c2ccccc2)cc1	inactive
COc1ccc(-n2nc3n(c2=O)CCN(C(=O)c2ccc(Cl)cc2)C3)cc1	inactive
O=C(Nc1cccc(F)c1)N1CCC(Oc2ncccc2C(=O)N2CCCCC2)C1 (stereo not drawn)	inactive
N#Cc1ccc(NC(=O)Nc2ccc(Cl)cc2)cc1	5.31 µM (active)
O=C(CCc1cc2ccccc2[nH]c1=O)N1CCCCC1	inactive
CC1=C[C@@H](CN2CCCC2)[C@H](C(C)C)C[C@H]1Cc1nnc(-c2ccc([N+](=O)[O-])cc2)o1	3.85 µM (active)
CC(C)c1ccc(CN2CCc3ncc(C(=O)NCCN4CCNC4=O)n3CC2)cc1	inactive
Cc1ccc(-c2nnc(Nc3ccc(OCC(N)=O)cc3)c3ccccc23)cc1S(=O)(=O)NCC1CCCO1 (stereo not drawn)	4.73 µM (active)
COc1cccc(N2C(=O)C(CC(=O)Nc3ccccc3)N(CCc3sccc3C)C2=O)c1 (stereo not drawn)	inactive
Fc1cccc(CN2CCC(N3CC(OCC4CC4)C34CCCCC4)CC2)c1 (stereo not drawn)	4.22 µM (active)
COc1ccc(-c2noc(-c3cccn3CC(=O)Nc3ccccc3C)n2)cc1F	5.31 µM (active)
COc1cc(O)c(C(CCN2CCOCC2)c2ccc3c(c2)OCO3)c(OC)c1 (stereo not drawn)	4.22 µM (active)
COc1ccc(C(C(=O)Nc2ccc(C(C)C)cc2)N(Cc2ccco2)C(=O)CC2NC(=O)NC2=O)cc1 (stereo not drawn)	6.68 µM (active)
COC(=O)c1c(C(=O)OC)c(-c2ccc(C)cc2)n2c1CS(=O)(=O)C2	inactive
Cc1cccc(C(=O)N2CCc3cc(CNC(=O)c4ccc(Br)o4)ccc32)c1	9.44 µM (active)
COC(=O)c1ccc(Nc2nnc(-c3ccc(C)c(S(=O)(=O)N4CCN(C)CC4)c3)c3ccccc23)cc1	8.41 µM (active)
Cc1cc(N2CCN(C3CCCC3)CC2)n2c(nc3ccccc32)c1C#N	1.06 µM (active)
Cc1ccc(S(=O)(=O)N2CCC(C(=O)NC3CCCC3)CC2)cc1Cl	inactive
Cc1cc(C(C)c2ccccc2)c(O)c(CN2CCOCC2)c1C (stereo not drawn)	2.99 µM (active)
Cc1ccsc1CN1CCC(C(=O)N2CCCCCCNC(=O)CC2)CC1	inactive

Structure (SMILES)	Potency
Cc1ccc(Oc2c(C)nc(-c3ccccc3)[nH]c2=O)cc1	5.31 µM (active)
Cc1cccc(C)c1-c1nc(C(=O)NCc2ccc(F)cc2)n2ccccc12	inactive
CNCC(=O)N1CCC2(CC1)CN(Cc1ccccc1)CC2CO (stereo not drawn)	inactive
CC(=O)Nc1ccc(S(=O)(=O)N2CCC(n3c(C)nc4cccnc43)CC2)cc1	inactive
COc1ccc(C2=[N+](C)CCn3cccc32)c(OC)c1	10.6 µM (active)
COCC(=O)Nc1ccc2c(c1)OCC(=O)N2Cc1ccc(C)cc1	inactive
Cc1ccc(-n2ncc3c(NCc4ccco4)ncnc32)cc1C	15 µM (active)
Cc1nc2c(c(-c3ccc(Cl)cc3)n1)CCN(C(=O)c1ccc(C(F)(F)F)cc1)CC2	inactive
CCC(=O)O[C@]1(C(=O)CCl)[C@@H](C)C[C@H]2[C@@H]3C[C@H](F)C4=CC(=O)C=C[C@]4(C)[C@@]3(F)[C@@H](O)C[C@@]21C	10.6 µM (active)
CN(C)CCCNc1c2ccccc2nc2ccccc12	4.22 µM (active)
Fc1ccc(F)c(Nc2c3c(nc4ccc(Cl)cc24)CCC3)c1	inactive
O=C(COC(=O)c1cccc(Br)c1)NCCNC(=O)COC(=O)c1cccc(Br)c1	inactive
Cc1ccc(C(=O)Nc2ccc(OCc3cc(=O)n4c(C)csc4n3)cc2)cc1	inactive
CNC(=O)c1ccsc1NC(=O)CCS(=O)(=O)c1ccccc1	inactive
Cn1c(=O)c2ccnn2c2ccc(C(=O)NCCN3CCC(N4CCCCC4)CC3)cc21	inactive
Cc1ccccc1N(C(=O)c1snc(C(N)=O)c1N)C(C(=O)NCC1CCCO1)c1ccc(N(C)C)cc1 (stereo not drawn)	7.5 µM (active)
CCOC(=O)CCCOc1cccn2c(=O)c(-c3cc(C)n(-c4ccc(Cl)cc4)n3)c(C)nc12	10.6 µM (active)
COc1cc2nc(NCCC(C)C)n3nc(-c4ccccc4)nc3c2cc1OC	0.422 µM (active)
O=c1[nH]c(N2CCOCC2)nc2c1CCN(Cc1cc(Cl)ccc1F)CC2	2.37 µM (active)
CCOC(=O)C1=C(C)NC(=S)N(C(C)=O)C1c1ccc(Cl)cc1 (stereo not drawn)	inactive
CCN1CCN(c2ccc(Nc3ccnc4ccccc34)cc2)CC1	1.06 µM (active)
